These results are taken from ChEMBL document CHEMBL1857833, “Screening and optimization of specific chemical series against human African Trypanosomiasis (HAT)”.

“And” between values parts separate entries of the source, which are not always exact repeats. Equal entries are not always repeated. In all, about 4,400 compounds went through this assay and about 390 (8.9%) showed an effect of 50% or more. The full list was thinned out, with strong results kept by preference.

The test system of the assay is Trypanosoma brucei. Description: DNDI: Inhibition of Human African Trypanosomiasis, SBRI 427, in vitro at 2 ug.mL-1. It is filed as functional.
Consider `COc1ccc(-c2nc(CN3CCc4ccccc4C3)co2)cc1`, for which the % inhibition – broadly, the change of the read-out against control, counted positive when it falls – worked out at -8%. Regarding `Clc1ccccc1-c1nc(CN2CCN(c3ncccn3)CC2)co1`, the “% inhibition” value was -3%. For `COc1cccc(-c2nc(Cn3ccnc3C)co2)c1` the value was 31%. As for `O/N=C(/c1cccnc1Oc1ccc(F)c(Cl)c1)N1CCN(c2ccc(F)cc2)CC1`, the figure is -10%. For `COc1ccc(Oc2nc(C)ccc2/C(N)=N/O)cc1` the value was 9%; for `Clc1ccccc1-c1nc(CNC2CCN(Cc3ccccc3)CC2)co1`, 20%; for `COCC(C)N/C(=N\O)c1ccc(Oc2cc(C)cc(C)c2)nc1` (stereo not drawn), 1%.

`O/N=C(/c1ccc(Oc2cccc3c2CCCC3)nc1)N1CCCCC1`: the “% inhibition” value was determined as 31%. For `CC(NCc1coc(-c2ccccc2Br)n1)c1cccc2ccccc12` (stereo not drawn) the value was 9% and -3%; for `Cc1ccc(/C(=N/O)N2CC=CC2)c(OCc2cccc(F)c2)n1`, -19%.

As for `C[C@H]1C(NCc2coc(-c3cccc4ccccc34)n2)C[C@@H]2C[C@H]1C2(C)C` (stereo partly drawn), the “% inhibition” value came to 85%. For `CC(C)(C)c1ccc(-c2nc(CNCC3CC3)co2)cc1` the value was 99%; for `COc1cccc(-c2nc(CN(C)CCc3ccccc3)co2)c1`, 1%; for `CCN(Cc1ccccc1)Cc1coc(-c2ccc(OC)cc2)n1`, -11%. As for `Cc1ccc(Oc2cc(/C(=N/O)N3CCCCCC3)ccn2)c(C)c1`, the figure is 98%; as for `CC1CC(N/C(=N\O)c2ccc(Oc3c(F)c(F)cc(F)c3F)nc2)CC(C)(C)C1` (stereo not drawn), 22%. As for `O/N=C(\NCc1c(F)cccc1F)c1ccnc(Oc2ccc(Cl)cc2)c1`, the figure is 12%; as for `C=CCc1ccc(Oc2cc(/C(=N/O)NCc3ccncc3)ccn2)c(OC)c1`, 23%. As to `CC1CCC(N/C(=N\O)c2cccnc2Oc2ccccc2Cl)CC1` (stereo not drawn), the “% inhibition” value is given as 99%.

`CC(C)COc1ncccc1/C(=N/O)N1CCC2CCCCC2C1` (stereo not drawn): the “% inhibition” value is listed as -17%. For `C#CC1(NCc2coc(-c3ccccc3Cl)n2)CCCCC1`, the “% inhibition” value is -12%. As for `Cc1ccc(/C(=N/O)NCc2cccnc2)c(Oc2c(F)c(F)cc(F)c2F)n1`, the figure is 35%.

As for `O/N=C(\NCc1ccncc1)c1cccnc1OCc1ccccc1F`, the “% inhibition” value is -12%. As for `C=CCc1ccc(Oc2ccc(/C(=N/O)NCc3ccncc3)cn2)c(OC)c1`, the figure is 80%. For `Cc1cc(C)cc(Oc2nc(C)ccc2/C(=N/O)N2c3ccccc3CCC2C)c1` (stereo not drawn) the value was 98%. For `Cc1cc(C)cc(CN/C(=N\O)c2ccc(Oc3cc(C)cc(C(C)C)c3)nc2)c1` the value was 19%; for `CCC(CC)CNCc1coc(-c2ccccc2Br)n1`, 1%. In the case of `COc1ccc(Oc2ncccc2/C(=N/O)NCCN2CCOCC2)cc1`, the “% inhibition” value was -10%. As for `Cc1ccccc1CN/C(=N\O)c1ccnc(Oc2cccc3cccnc23)c1`, the figure is 43%; as for `FC(F)(F)CNCc1coc(-c2ccc(Cl)cc2Cl)n1`, 23%. For `CCOc1ccccc1-c1nc(CNCCCn2ccnc2)co1`, the “% inhibition” value came out at 32%. As for `O=Cc1nccn1Cc1coc(-c2ccc(Br)cc2)n1`, the figure is 11%. As for `Cc1cc(C)cc(Oc2ccc(/C(=N/O)NC3CC(C)CC(C)(C)C3)cn2)c1` (stereo not drawn), the figure is 14%. For `Clc1ccc(-c2nc(CNCCCN3CCOCC3)co2)c(Cl)c1` the value was 23%. For the compound `CCOc1ccccc1-c1nc(CN2CCN(c3cc(C)nc4ccccc34)CC2)co1`, the “% inhibition” value came to 14%. For `Cc1ccc(/C(=N/O)N2CCC(N(C)C)C2)c(OCc2cccc(F)c2)n1` (stereo not drawn) the value was -7%; for `O/N=C(\NCc1ccncc1)c1ccc(Oc2c(F)c(F)cc(F)c2F)nc1`, 6%. As for `Cc1ccc(Oc2ccc(/C(=N/O)NCC3CC3)cn2)c(C)c1`, the “% inhibition” value is 98%. For `O/N=C(\NC1CCCCC1)c1ccnc(Oc2ccc(F)c(Cl)c2)c1` the value was 88%; for `CC1(C)Cc2cccc(Oc3ccc(/C(=N/O)NCC4CCCCC4)cn3)c2O1`, 34%; for `COCCN(/C(=N\O)c1ccc(C)nc1OCc1ccccc1F)C(C)C`, 18%. For `CSc1ccccc1Oc1ncccc1/C(=N/O)N1CCOCC1` the value was 8%; for `CCCCNCc1coc(-c2ccccc2)n1`, 20%; for `COc1ccc(CN/C(=N\O)c2cccnc2Oc2ccc(SC)c(C)c2)cc1`, 4%. With `O/N=C(/c1ccc(Oc2ccc(Cl)cc2)nc1)N1CCCCCC1`, the “% inhibition” value is -7%.

`CCOc1cccc(-c2nc(Cn3cnc(-c4ccccc4)c3)co2)c1`: the “% inhibition” value came out at 11%. On to `CC1CCCN1/C(=N\O)c1cccnc1Oc1ccc(F)cc1` (stereo not drawn), for which the “% inhibition” value worked out at 2%. As for `CC1(C)[C@H]2CC[C@@H](CNCc3coc(-c4cccc5ccccc45)n3)[C@@H]1C2`, the figure is 73%.

As for `CCc1ccc(Oc2ncccc2/C(=N/O)NCCOC)cc1`, the “% inhibition” value was found to be 86%. For `Cc1cccc(-c2nc(Cn3cc(-c4ccccc4)c(C)n3)co2)c1` the value was -11%; for `CCCCCCC(C)NCc1coc(-c2ccccc2OCC)n1` (stereo not drawn), 41%.

`CCCCC(CC)CNCc1coc(-c2ccccc2Br)n1` (stereo not drawn): the “% inhibition” value amounted to 8%. For `Cc1cc(C)cc(CN/C(=N\O)c2ccc(C)nc2Oc2cc(C)cc(C)c2)c1` the value was 41%; for `O/N=C(\NCCN1CCOCC1)c1cccnc1Oc1ccc2c(c1)CCCC2`, 8%; for `CC1CCCCN1CCCNCc1coc(-c2ccco2)n1` (stereo not drawn), 23%. For `CN1CCCC1CCNCc1coc(-c2cccs2)n1` (stereo not drawn), the “% inhibition” value is -4%.

For the compound `CCOc1ccccc1-c1nc(CN(C)c2ccc(C)cc2)co1`, the “% inhibition” value was determined as -15%. Regarding `N/C(=N\O)c1ccc(Oc2cc(Cl)ccc2Cl)nc1`, the “% inhibition” value is on record as 10%. For `O/N=C(/c1ccnc(Oc2ccc(F)c(Cl)c2)c1)N1CCN(c2ccccc2)CC1` the value was 58%; for `CCOc1ccc(-c2nc(CNC(CC)COC)co2)cc1` (stereo not drawn), 21%; for `Clc1ccc(-c2nc(CNCc3ccncc3)co2)c(Cl)c1`, 9%. As for `O/N=C(\Nc1ccon1)c1ccc(Oc2cccc3cccnc23)nc1`, the figure is 13%; as for `Cc1cccc(-c2nc(Cn3nc(N)cc3C)co2)c1`, 9%; as for `CCN(Cc1coc(-c2cccc(OC)c2)n1)c1cccc2ccccc12`, 11%. As for `Cc1cc(C)cc(Oc2ccc(/C(=N/O)Nc3ccccc3)cn2)c1`, the figure is 0%; as for `N/C(=N\O)c1ccc(Oc2cccc3ccccc23)nc1`, 36%. Regarding `CSc1ccc(Oc2nc(C)ccc2/C(=N/O)NCc2ccco2)cc1`, the “% inhibition” value was -3%.

Regarding `COc1ccc(CCN(C)Cc2coc(-c3ccc(F)cc3)n2)cc1OC`, the “% inhibition” value was determined as -7%.
